From the supplement of paper PMC6522484
± gives the standard deviation of the averaged measurements.

How the values were obtained:
DLD1 [1] = assay: cell viability (CellTiter-Glo) relative to plate median (fraction of plate median); higher = more viable cells; conditions: 10 µM, treatment time 24 h
Summary of the method: (§1)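 Kinase inhibitor library compounds were added at a final 10 µM for 24 h to colorectal cancer cells in 384-well plates, 24 h after seeding. The cells stably expressed lentiviral TCF/Wnt firefly luciferase reporters. Firefly luciferase and CellTiterGlo luminescence came from parallel plates, and each well was normalised to its plate median (webcellHTS2, additive, untransformed), averaged over two independent replicates.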

HCT116 [2] = assay: as above; conditions: 10 µM; treatment time 24 h; reporter: TCF4/Wnt
Summary of the method: as §1

SW480 [3] = assay: as above; conditions: 10 µM; treatment time 24 h; reporter: 7TFP
Summary of the method: as §1

DLD1 [4] = assay: TCF/Wnt firefly luciferase reporter signal relative to plate median (fraction of plate median); higher = higher Wnt reporter signal; conditions: 10 µM, treatment time 24 h
Summary of the method: as §1

HCT116 [5] = assay: as above; conditions: 10 µM; treatment time 24 h; reporter: TCF4/Wnt
Summary of the method: as §1

SW480 [6] = assay: as above; conditions: 10 µM; treatment time 24 h; reporter: 7TFP
Summary of the method: as §1

CN1CCN(c2nc(C3=C(c4c[nH]c5ccccc45)C(=O)NC3=O)c3ccccc3n2)CC1 [Sotrastaurin (AEB071)]
cell viability (DLD1 [1]; reporter: 7TFP): 1.08 ± 0.092 | cell viability (DLD1 [1]; reporter: TCF4/Wnt): 1.045 ± 0.0071 | cell viability (HCT116 [2]): 1.03 ± 0.13 | cell viability (SW480 [3]): 0.914 ± 0.1 | TCF/Wnt firefly luciferase reporter signal (DLD1 [4]; reporter: 7TFP): 1.54 ± 0.05 | TCF/Wnt firefly luciferase reporter signal (DLD1 [4]; reporter: TCF4/Wnt): 1.52 ± 0.28 | TCF/Wnt firefly luciferase reporter signal (HCT116 [5]): 1.33 ± 0.83 | TCF/Wnt firefly luciferase reporter signal (SW480 [6]): 0.983 ± 0.63

O=C(Nc1cc(C(F)(F)F)cc(C(F)(F)F)c1)c1cc(Cl)ccc1O
cell viability (DLD1 [1]; reporter: 7TFP): 0.48 ± 0.1 | cell viability (DLD1 [1]; reporter: TCF4/Wnt): 0.618 ± 0.011 | cell viability (HCT116 [2]): 0.303 ± 0.12 | cell viability (SW480 [3]): 0.477 ± 0.03 | TCF/Wnt firefly luciferase reporter signal (DLD1 [4]; reporter: 7TFP): 0.473 ± 0.11 | TCF/Wnt firefly luciferase reporter signal (DLD1 [4]; reporter: TCF4/Wnt): 1.47 ± 0.67 | TCF/Wnt firefly luciferase reporter signal (HCT116 [5]): 0.133 ± 0.072 | TCF/Wnt firefly luciferase reporter signal (SW480 [6]): 0.3675 ± 0.0021

CNC(=O)c1cc(Oc2ccc(NC(=O)Nc3ccc(Cl)c(C(F)(F)F)c3)cc2)ccn1 [Sorafenib (Nexavar)]
cell viability (DLD1 [1]; reporter: 7TFP): 1.11 ± 0.028 | cell viability (DLD1 [1]; reporter: TCF4/Wnt): 1.04 ± 0.098 | cell viability (HCT116 [2]): 1.135 ± 0.0071 | cell viability (SW480 [3]): 1.04 ± 0.021 | TCF/Wnt firefly luciferase reporter signal (DLD1 [4]; reporter: 7TFP): 0.959 ± 0.2 | TCF/Wnt firefly luciferase reporter signal (DLD1 [4]; reporter: TCF4/Wnt): 0.883 ± 0.081 | TCF/Wnt firefly luciferase reporter signal (HCT116 [5]): 1.06 ± 0.078 | TCF/Wnt firefly luciferase reporter signal (SW480 [6]): 1.19 ± 0.057

CO[C@H]1C[C@@H]2CC[C@@H](C)[C@@](O)(O2)C(=O)C(=O)N2CCCC[C@H]2C(=O)O[C@H]([C@H](C)C[C@@H]2CC[C@@H](OP(C)(C)=O)[C@H](OC)C2)CC(=O)[C@H](C)/C=C(\C)[C@@H](O)[C@@H](OC)C(=O)[C@H](C)C[C@H](C)/C=C/C=C/C=C/1C [Deforolimus (Ridaforolimus)]
cell viability (DLD1 [1]; reporter: 7TFP): 0.979 ± 0.086 | cell viability (DLD1 [1]; reporter: TCF4/Wnt): 1.08 ± 0.092 | cell viability (HCT116 [2]): 0.979 ± 0.044 | cell viability (SW480 [3]): 1.27 ± 0.021 | TCF/Wnt firefly luciferase reporter signal (DLD1 [4]; reporter: 7TFP): 0.844 ± 0.022 | TCF/Wnt firefly luciferase reporter signal (DLD1 [4]; reporter: TCF4/Wnt): 1.02 ± 0.24 | TCF/Wnt firefly luciferase reporter signal (HCT116 [5]): 0.799 ± 0.43 | TCF/Wnt firefly luciferase reporter signal (SW480 [6]): 1.11 ± 0.39

Cc1cnc(NC(=O)Nc2cc(Br)c(C)cc2OC[C@@H]2CNCCO2)cn1
cell viability (DLD1 [1]; reporter: 7TFP): 0.833 ± 0.16 | cell viability (DLD1 [1]; reporter: TCF4/Wnt): 0.983 ± 0.096 | cell viability (HCT116 [2]): 0.805 ± 0.16 | cell viability (SW480 [3]): 1.02 ± 0.089 | TCF/Wnt firefly luciferase reporter signal (DLD1 [4]; reporter: 7TFP): 1.06 ± 0.057 | TCF/Wnt firefly luciferase reporter signal (DLD1 [4]; reporter: TCF4/Wnt): 1.12 ± 0.028 | TCF/Wnt firefly luciferase reporter signal (HCT116 [5]): 0.894 ± 0.35 | TCF/Wnt firefly luciferase reporter signal (SW480 [6]): 0.938 ± 0.012

Cc1cnc(Nc2ccc(N3CCN(C)CC3)cc2)nc1Nc1cccc(S(=O)(=O)NC(C)(C)C)c1
cell viability (DLD1 [1]; reporter: 7TFP): 0.833 ± 0.04 | cell viability (DLD1 [1]; reporter: TCF4/Wnt): 0.912 ± 0.18 | cell viability (HCT116 [2]): 0.514 ± 0.17 | cell viability (SW480 [3]): 0.702 ± 0.18 | TCF/Wnt firefly luciferase reporter signal (DLD1 [4]; reporter: 7TFP): 1.37 ± 0.2 | TCF/Wnt firefly luciferase reporter signal (DLD1 [4]; reporter: TCF4/Wnt): 2.17 ± 0.035 | TCF/Wnt firefly luciferase reporter signal (HCT116 [5]): 2.98 ± 0.97 | TCF/Wnt firefly luciferase reporter signal (SW480 [6]): 0.613 ± 0.3

CO[C@H]1C[C@@H]2CC[C@@H](C)[C@@](O)(O2)C(=O)C(=O)N2CCCC[C@H]2C(=O)O[C@H]([C@H](C)C[C@@H]2CC[C@@H](O)[C@H](OC)C2)CC(=O)[C@H](C)/C=C(\C)[C@@H](O)[C@@H](OC)C(=O)[C@H](C)C[C@H](C)/C=C/C=C/C=C/1C [Rapamycin (Sirolimus)]
cell viability (DLD1 [1]; reporter: 7TFP): 1.07 ± 0.1 | cell viability (DLD1 [1]; reporter: TCF4/Wnt): 0.904 ± 0.15 | cell viability (HCT116 [2]): 0.95 ± 0.017 | cell viability (SW480 [3]): 1.24 ± 0.014 | TCF/Wnt firefly luciferase reporter signal (DLD1 [4]; reporter: 7TFP): 1.07 ± 0.071 | TCF/Wnt firefly luciferase reporter signal (DLD1 [4]; reporter: TCF4/Wnt): 1.09 ± 0.26 | TCF/Wnt firefly luciferase reporter signal (HCT116 [5]): 1.38 ± 0.42 | TCF/Wnt firefly luciferase reporter signal (SW480 [6]): 1.65 ± 0.11

CCCS(=O)(=O)Nc1ccc(F)c(C(=O)c2c[nH]c3ncc(Cl)cc23)c1F
cell viability (DLD1 [1]; reporter: 7TFP): 1.03 ± 0.08 | cell viability (DLD1 [1]; reporter: TCF4/Wnt): 0.942 ± 0.074 | cell viability (HCT116 [2]): 1.12 ± 0.071 | cell viability (SW480 [3]): 0.837 ± 0.013 | TCF/Wnt firefly luciferase reporter signal (DLD1 [4]; reporter: 7TFP): 0.775 ± 0.33 | TCF/Wnt firefly luciferase reporter signal (DLD1 [4]; reporter: TCF4/Wnt): 0.746 ± 0.1 | TCF/Wnt firefly luciferase reporter signal (HCT116 [5]): 1.05 ± 0.11 | TCF/Wnt firefly luciferase reporter signal (SW480 [6]): 0.786 ± 0.067

Cc1ccc(F)c(NC(=O)Nc2ccc(-c3cccc4[nH]nc(N)c34)cc2)c1 [Linifanib (ABT-869)]
cell viability (DLD1 [1]; reporter: 7TFP): 0.833 ± 0.063 | cell viability (DLD1 [1]; reporter: TCF4/Wnt): 0.948 ± 0.1 | cell viability (HCT116 [2]): 0.764 ± 0.03 | cell viability (SW480 [3]): 0.883 ± 0.042 | TCF/Wnt firefly luciferase reporter signal (DLD1 [4]; reporter: 7TFP): 1.05 ± 0.086 | TCF/Wnt firefly luciferase reporter signal (DLD1 [4]; reporter: TCF4/Wnt): 1.33 ± 0.31 | TCF/Wnt firefly luciferase reporter signal (HCT116 [5]): 0.906 ± 0.15 | TCF/Wnt firefly luciferase reporter signal (SW480 [6]): 0.872 ± 0.42

CNC(=O)c1cc(COc2nnc(Nc3ccc(Cl)cc3)c3ccoc23)ccn1 [Telatinib (BAY 57-9352)]
cell viability (DLD1 [1]; reporter: 7TFP): 1.13 ± 0.23 | cell viability (DLD1 [1]; reporter: TCF4/Wnt): 0.987 ± 0.033 | cell viability (HCT116 [2]): 1.05 ± 0.079 | cell viability (SW480 [3]): 0.972 ± 0.024 | TCF/Wnt firefly luciferase reporter signal (DLD1 [4]; reporter: 7TFP): 1.32 ± 0.05 | TCF/Wnt firefly luciferase reporter signal (DLD1 [4]; reporter: TCF4/Wnt): 1.09 ± 0.13 | TCF/Wnt firefly luciferase reporter signal (HCT116 [5]): 1.08 ± 0.25 | TCF/Wnt firefly luciferase reporter signal (SW480 [6]): 1.08 ± 0.14
